This is an account of results in PubChem BioAssay.

Several values for one entry are separate records, joined by “and”; a condition that tells them apart may be missing. Identical values can stand only once. Values without a mark were called inactive. Activity calls are given as the source filed them.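 Rule for the calls: active = z-score of at least 1.8 in each of two replicates, scored against plate mean and spread of sample wells; inactive = the rest.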

A short description of this assay: viability rescue of complex I mutant cybrids, primary screen, cell-based, galactose medium, ATP luminescence (AID 1645843).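 Note: positive z means more ATP and so rescue of galactose-driven cybrid death.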 The note with it: complex I mutant cybrid cells, 72 h, hits give high values.
Turning to `CC12CC3CC(C)(C1)CC(N)(C3)C2`, the z-score is -0.41 and 0.5 and -0.635.
For `CC(=O)OCC(CCn1cnc2cnc(N)nc21)COC(C)=O` the value was 0.72 and 0.425 and 0.32; for `S=c1nc[nH]c2nc[nH]c12`, 2.91 (active).
For the compound `Oc1c(Cl)cc(Cl)c2cccnc12`, the z-score was -1.51.
For `OC(Cn1cncn1)(Cn1cncn1)c1ccc(F)cc1F` the value was 1.3 and 0.555; for `NCCc1ccc(O)c(O)c1`, -1.03 and -1.31; for `COc1c(N2CCNC(C)C2)c(F)cc2c(=O)c(C(=O)O)cn(C3CC3)c12` (stereo not drawn), 0.695 and -0.01.
For `O=C(C1CCCCC1)N1CC(=O)N2CCc3ccccc3C2C1` (stereo not drawn) the value was 1.16 and -1.2 and 1.07.
For `CCc1cc(C(N)=S)ccn1` the value was 0.725; for `CCCCNc1cc(C(=O)O)cc(S(N)(=O)=O)c1Oc1ccccc1`, 0.145 and 0.39 and 0.32.
For the compound `O=c1[nH]cnc2[nH]ncc12`, the z-score is 0.315 and -0.255.
`O=C1c2c(O)ccc(O)c2C(=O)c2c(NCCNCCO)ccc(NCCNCCO)c21`: the z-score was -1.29 and -1.52 and -2.29.
For `O=C(O)c1cc(=O)c2c(OCC(O)COc3cccc4oc(C(=O)O)cc(=O)c34)cccc2o1` the value was 0.69 and 0.68.
